The results in this text go back to PubChem BioAssay (NCATS).

Assay [1] is described as follows: Cellular Toxicity (caspase-3) H-4-II-E (AID 663).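 Note: cells exposed to compound for 16 hr before readout; 0% = DMSO basal and 100% = 100 µM tamoxifen.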 The following applies: Potency: caspase-3 activation. The essentials: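 Caspase 3/7 activation measured in H-4-II-E cells in complete culture medium after 16 hr treatment at 37 °C, using luciferase-coupled substrate readout; AC50 values come from Hill-equation fits of normalized concentration-response data.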
The nature of assay [2]: MultiTox-Fluor Cytotoxicity Assay - LYMP1-001 - Live Cells (AID 947).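 Note: 0% = DMSO only and full inhibition = tetraoctylammonium bromide control.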
A short description of assay [3]: MultiTox-Fluor Cytotoxicity Assay - LYMP1-002 - Dead Cells (AID 960).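 Note: 0% = DMSO and 100% = tetraoctylammonium bromide; nearly all actives have a fitted effect of over 60% in size.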 The method in brief: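 Cells were plated, rested 5 hr, then treated with compound dilution series for 16 hr at 37 C. After adding substrate reagent and 60 min at room temperature, dead-cell protease fluorescence gave concentration-response curves fitted by the Hill equation.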
A short description of assay [4]: MultiTox-Fluor Cytotoxicity Assay - LYMP1-003 - Live Cells (AID 962).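 Note: 0% = DMSO only and full loss = 92 µM tetraoctylammonium bromide; cytotoxic hits lower the live-cell protease signal.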 The method in brief: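 Acute cytotoxicity is scored as a drop in live-cell protease activity in human lymphoblastoid LYMP1-003 cells after 16 hr compound exposure at 37 C. AC50 values come from Hill-equation modelling of concentration-response data.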
Assay [5] is described as follows: Cell Viability - LYMP2-009 (AID 968). Note: nearly all actives have a fitted effect of over 55% in size. Note: potency is the fitted concentration of half-maximal effect.
Assay [6] is described as follows: Cell Viability - LYMP2-012 (AID 982).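 For activity change, negative = cytotoxicity: 0% = DMSO only and full loss = 92 µM tetraoctylammonium bromide.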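 Note: cellular ATP by luciferase luminescence where a drop means cytotoxicity; cells exposed to compound for one day before reading; nearly all actives have a fitted effect of over 55% in size.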 Note: potency is the fitted concentration of half-maximal effect.
A short description of assay [7]: Cell Viability - LYMP2-024 (AID 988).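 For activity change, negative = cytotoxicity: plate controls were DMSO only for no effect and 92 µM tetraoctylammonium bromide for full effect.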 Note: nearly all actives have a fitted effect of over 60% in size. Note: potency is the fitted concentration of half-maximal effect. The essentials: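 qHTS cytotoxicity, human lymphoblastoid line, complete medium; 24 h cpd treatment, 37 C; CellTiter-Glo ATP luminescence readout; tetraoctylammonium bromide positive control; AC50 via Hill fit.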
The target of assay [8] is Vitamin D3 receptor (Homo sapiens) (UniProt P11473). Kind of assay: qHTS assay for small molecule antagonists of vitamin D receptor signaling (AID 588541; calls by dose curve;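 note: receptor activated by calcitriol during compound treatment; % is set by controls: 0 for no effect and ±100 for the full control effect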). The essentials: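 VDR-UAS-bla HEK293T cells (2000/well, 2% charcoal-stripped FBS) were treated with titrated compounds plus 1-alpha,25-dihydroxyvitamin D3 (50 nM or 3 nM final) for 16 h at 37 C. CCF4 beta-lactamase fluorescence was read; Hill fits gave IC50.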
Vitamin D3 receptor (Homo sapiens), sequence (P11473 whole entry, looked up): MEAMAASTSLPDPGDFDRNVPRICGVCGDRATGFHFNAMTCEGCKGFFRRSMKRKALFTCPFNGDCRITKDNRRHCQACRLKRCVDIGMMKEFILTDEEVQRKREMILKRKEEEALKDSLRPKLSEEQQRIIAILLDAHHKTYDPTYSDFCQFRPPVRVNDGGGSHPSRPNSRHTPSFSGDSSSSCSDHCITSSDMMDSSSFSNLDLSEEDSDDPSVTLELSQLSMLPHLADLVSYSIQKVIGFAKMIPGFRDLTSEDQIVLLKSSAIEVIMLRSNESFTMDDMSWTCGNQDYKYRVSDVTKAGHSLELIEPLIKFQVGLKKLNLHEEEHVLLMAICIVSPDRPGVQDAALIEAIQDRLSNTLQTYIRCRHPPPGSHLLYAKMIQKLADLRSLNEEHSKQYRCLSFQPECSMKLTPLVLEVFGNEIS
(In qHTS, concentration-response curves come from the screen itself.)

The nature of assay [9]: qHTS assay for small molecule antagonists of retinoid X receptor alpha signaling (AID 588546; active = well fitted inhibition curve with a large enough effect in the signal ratio, with a control signal flat, not every such curve was filed as active; the % refers to the signal ratio;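 note: cells stimulated with 9-cis-retinoic acid as agonist; % is set by controls: 0 for no effect and ±100 for the full control effect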). The following applies: HEK293T RXRa-UAS-bla, beta-lactamase ratio, antagonist mode; measured here: W530 green channel, cytotoxicity proxy. The method in brief:
(§1)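 Beta-lactamase reporter inhibition, read as CCF4 fluorescence ratio (ex 405, em 460/530 nm) after 2 h at RT. HEK293T UAS-bla cells, 2500/well, were stimulated with 9-cis-RA at 500 or 100 nM final alongside test compound for 18 h at 37 C.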

For assay [10], the target named is Retinoic acid receptor RXR-alpha (Homo sapiens) (UniProt P19793). The description is as above. The following applies: HEK293T RXRa-UAS-bla, beta-lactamase ratio, antagonist mode. The essentials: as §1
Retinoic acid receptor RXR-alpha (Homo sapiens), sequence (P19793 whole entry, looked up): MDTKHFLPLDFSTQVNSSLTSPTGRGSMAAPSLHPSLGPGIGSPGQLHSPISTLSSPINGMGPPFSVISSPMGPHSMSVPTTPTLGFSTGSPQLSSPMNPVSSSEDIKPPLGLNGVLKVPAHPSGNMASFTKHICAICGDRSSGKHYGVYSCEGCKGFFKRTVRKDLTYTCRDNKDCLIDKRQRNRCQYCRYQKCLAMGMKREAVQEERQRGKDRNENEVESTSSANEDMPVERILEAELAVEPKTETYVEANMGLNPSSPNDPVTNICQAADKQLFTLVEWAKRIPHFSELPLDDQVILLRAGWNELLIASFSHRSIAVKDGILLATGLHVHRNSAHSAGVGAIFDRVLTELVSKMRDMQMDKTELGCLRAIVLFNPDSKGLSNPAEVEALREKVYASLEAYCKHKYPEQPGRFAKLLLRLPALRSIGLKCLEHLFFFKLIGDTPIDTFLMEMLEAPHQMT
A short description of assay [11]: qHTS assay for small molecule activators of the human pregnane X receptor (PXR) signaling pathway (AID 720659; call rule not given here; note: 0% is about no effect).
Assay [12] can be described thus: Cell Viability - Jurkat (AID 426;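 active = dose-dependent loss of cell ATP signal giving a full or clear fitted curve, ranked by lower potency value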;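 note: potency is the fitted concentration of half-maximal effect; cells exposed to compound for 40 hours at 37 °C before ATP read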). The conditions noted are these: qHTS. The essentials: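 Cells of the human T-cell leukemia line Jurkat (E6-1) are seeded at 5000 per well, treated with compound across a concentration range for 40 hours at 37 °C, then lysed with CellTiter-Glo; luminescence reports ATP.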
Assay [13] is described as follows: Cellular Toxicity (caspase-3) HepG2 (AID 654).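 Note: cells exposed to compound for 16 hours before reading; 0% = DMSO alone and 100% = caspase signal from 100 µM tamoxifen.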 The essentials:
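Caspase 3/7 activation in HepG2 is measured as rising luminescence after a 16 hr treatment at 37 °C. Values are scaled between DMSO basal and 100 uM tamoxifen, and AC50 is fitted with the Hill equation.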

Assay [14] is described as follows: Cell Viability - LYMP2-005 (AID 967).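 Note: plate controls were DMSO only for no effect and 92 µM tetraoctylammonium bromide control for full effect.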 The method in brief: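 CellTiter-Glo luminescence (cellular ATP) read-out; LYMP2-005 lymphoblastoid cells, 2500/well, 5 h pre-incubation, then 24 h compound exposure at 37 C in complete medium. Tetraoctylammonium bromide positive control; AC50 by standard Hill fit.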
Assay [15] is described as follows: Cell Viability - LYMP2-018 (AID 985).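 Note: compound exposure lasted 24 hr at 37 °C; plate controls were DMSO only for no effect and tetraoctylammonium bromide at 92 µM for full effect; nearly all actives have a fitted effect of over 50% in size.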 The method in brief:
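Seed 2500 lymphoblastoid cells per well, incubate 5 hr at 37 C, add compound and incubate 24 hr at 37 C, add CellTiter-Glo, wait 30 min at room temperature, then read luminescence.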

Assay [16] has as its target Thyroid hormone receptor beta (Homo sapiens) (UniProt P10828). Nature of the assay: qHTS assay for small molecule agonists of thyroid hormone receptor beta signaling (AID 588545; calls by dose curve;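 note: 0% = DMSO only and 100% = 10 nM T3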). The method in brief:
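Efficacy and EC50 values derive from Hill fits of qHTS titration data, normalized to 10 nM T3 and DMSO-only wells. HEK 293 reporter cells were stimulated for 18 hrs at 37 C, with beta-lactamase activity measured by CCF4 fluorescence.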

The target of assay [17] is Nuclear receptor ROR-gamma (Homo sapiens) (UniProt P51449). Kind of assay: qHTS assay for small molecule antagonists of the retinoid-related orphan receptor gamma (ROR-gamma) signaling pathway (AID 651802).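 Note: CHO cells with doxycycline-induced ROR-gamma expression; % is set by controls: 0 for no effect and ±100 for the full control effect; nearly all actives have a fitted effect of over 60% in size.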 The essentials:
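Steps: cells dispensed; compound or DMSO transferred by pin tool; doxycycline added to induce the ROR response element-driven luciferase; plates held 16hr at 37C; ONE-Glo added and luminescence measured.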

The nature of assay [18]: qHTS assay for small molecule antagonists of the retinoid-related orphan receptor gamma (ROR-gamma) signaling pathway - cell viability counter screen (AID 720652; active = well fitted curve in the direction sought with a large enough effect in the repeat runs; an effect the other way counts as inactive or inconclusive;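 note: CHO reporter cells with doxycycline-induced ROR-gamma expression; compound exposure lasted 16 hr before ATP read; % is set by controls: 0 for no effect and ±100 for the full control effect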). The method in brief:
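Steps: seed CHO cells bearing TET-inducible ROR and ROR response element-luciferase; rest 5 hr at 37 C; add compound, then doxycycline; incubate 16 hr; add CellTiter-Glo and read luminescence as ATP-based viability.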

Assay [19] is described as follows: qHTS assay for small molecule agonists of the antioxidant response element (ARE) signaling pathway measured by Nrf2-dependant transcriptional activity - cell viability counter screen (AID 720653; active = well fitted curve in the direction sought with a large enough effect in the repeat runs; an effect the other way counts as inactive or inconclusive; note: % is set by controls: 0 for no effect and ±100 for the full control effect). The conditions noted are these: ARE-bla HepG2 viability, CellTiter-Glo ATP luminescence, 16 h; stronger effect = lower value. The method in brief:
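ARE-bla HepG2 cells (2,000/well) rested 5 hrs at 37C/5% CO2, then exposed to compounds in DMSO for 16 hrs. Viability was read in the same wells as intracellular ATP by luminescence, 30 min at room temperature after reagent addition.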

The nature of assay [20]: Cell Viability - N2a (AID 540).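 Note: cells exposed to compound for 40 h at 37 °C; plate controls were DMSO alone for no effect and tamoxifen control for full effect; nearly all actives have a fitted effect of over 45% in size.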 The conditions noted are these: N2a mouse neuroblastoma cell viability; activity change, negative = cytotoxicity: at 92.2 µM (top of the series). The essentials:
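Cytotoxicity was scored as loss of cellular ATP in N2a cells, a mouse neuroblastoma line. Compounds are applied in a qHTS concentration series for 40 hr at 37 °C.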

Molecules are shown by their SMILES. Where “and” joins values, the source holds several entries; their conditions need not be identical. Identical values can stand only once. Inconclusive results are not listed. Calls of active or inactive are those of the source. Unless noted, calls come from the whole dose curve; as a rule, active = well fitted curve in the direction sought with a large enough effect; inconclusive = small, poorly fitted or top-dose-only effect, or another doubt; inactive = no such curve, though single readings can be large; an effect the other way counts as inactive or inconclusive. A value given as a limit tells only on which side of the number the result lay.

Nuclear receptor ROR-gamma (Homo sapiens), sequence (P51449 whole entry, looked up): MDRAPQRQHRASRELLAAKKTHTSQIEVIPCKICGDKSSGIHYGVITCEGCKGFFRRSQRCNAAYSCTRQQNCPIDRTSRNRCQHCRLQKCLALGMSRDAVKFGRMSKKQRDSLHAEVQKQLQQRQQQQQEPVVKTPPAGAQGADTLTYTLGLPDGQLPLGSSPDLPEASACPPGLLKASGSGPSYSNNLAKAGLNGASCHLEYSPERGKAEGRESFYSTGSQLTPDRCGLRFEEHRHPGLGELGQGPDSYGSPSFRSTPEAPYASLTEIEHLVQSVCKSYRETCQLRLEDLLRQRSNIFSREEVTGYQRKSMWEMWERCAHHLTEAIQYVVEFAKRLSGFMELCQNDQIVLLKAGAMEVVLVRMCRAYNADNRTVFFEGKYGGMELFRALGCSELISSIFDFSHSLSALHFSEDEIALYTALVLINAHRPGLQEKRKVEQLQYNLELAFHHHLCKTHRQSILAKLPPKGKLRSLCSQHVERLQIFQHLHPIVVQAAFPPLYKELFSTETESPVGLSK
Thyroid hormone receptor beta (Homo sapiens), sequence (P10828 whole entry, looked up): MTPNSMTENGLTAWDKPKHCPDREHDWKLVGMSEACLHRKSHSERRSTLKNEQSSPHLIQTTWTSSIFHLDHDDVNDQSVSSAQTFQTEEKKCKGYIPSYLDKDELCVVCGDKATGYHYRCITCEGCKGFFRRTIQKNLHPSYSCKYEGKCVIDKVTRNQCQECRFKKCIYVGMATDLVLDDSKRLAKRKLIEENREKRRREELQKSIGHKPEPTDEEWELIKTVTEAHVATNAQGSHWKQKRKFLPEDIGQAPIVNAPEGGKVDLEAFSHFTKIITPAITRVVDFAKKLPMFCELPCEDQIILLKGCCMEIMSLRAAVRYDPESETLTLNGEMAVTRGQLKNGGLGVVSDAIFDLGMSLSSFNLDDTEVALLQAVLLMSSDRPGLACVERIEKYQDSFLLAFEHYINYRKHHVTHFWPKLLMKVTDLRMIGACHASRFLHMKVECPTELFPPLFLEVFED

For the molecule `BrCC(Br)(Br)Br`, the Potency entry in assay [1] and in assay [3] was “inactive” in each case. The result in assay [2], in [4], in assay [8] and in [11] was inactive. Further, the Potency in assay [5] is 31.6 µM (active); in assay [6], 12.6 µM (active); in assay [7] it was 12.6 µM (active). Further, the max response in [9] is 2.45%; in assay [10] it was 23.1% (inactive).
As to `COP(=S)(OC)SCn1nnc2ccccc2c1=O`, in [12], the Potency is > 92 µM (inactive). Besides, the molecule was classed as inactive in assay [13], in assay [2] and in assay [8]. Further, the Potency entry in assay [1], in assay [3], in assay [14], in assay [5], in [6] and in assay [15] was “inactive” in each case. Also, the Potency entry in assay [7], in assay [16], in assay [17] and in [18] was “inactive” in each case. Besides, the max response in assay [19] was -8.53% (inactive) and -8.77% (inactive).
In the case of `CN(C)c1ccc(N(C)C)cc1`, the result in assay [13], in [2], in assay [4] and in assay [11] was inactive. The Potency entry in assay [1], in assay [3], in assay [16] and in assay [17] was “inactive” throughout. The Potency in assay [7] was 50.1 µM (active). In addition, the max response in [9] is -9.82%; in assay [10] it was 17.1% (inactive); in [19] it was -11.4% (inactive).
On to `CC[N+](=O)[O-]`, for which the Potency in assay [12] was > 92 µM (inactive). Also, the Potency result in assay [20], in assay [3], in assay [14], in assay [5], in assay [6] and in assay [15] was “inactive” each time. Also, the Potency entry in assay [7], in assay [17] and in assay [18] was “inactive” in each case. The result in [13], in assay [4], in assay [8] and in [11] was inactive. The max response is -3.61% in [9], 5.74% (inactive) in assay [10] and 9.27% (inactive) in [19].
Turning to `Oc1cc(Cl)cc(Cl)c1`, in [12], the Potency was > 92 µM (inactive). Besides, the outcome in assay [13], in assay [2], in assay [4], in [8] and in [11] was inactive. Also, the Potency result in [1], in [3], in assay [14], in [5], in assay [6] and in [15] was “inactive” each time. Moreover, the Potency entry in assay [7], in assay [16], in [17] and in [18] was “inactive” in each case. In addition, the max response in assay [9] is -2.61%; in assay [10], -5.58% (inactive); in assay [19], -11.3% (inactive).
With `Nc1ccc(Cc2ccc(N)cc2)cc1`, the Potency in assay [12] is > 92 µM (inactive). Besides, the Potency entry in [20], in assay [1], in assay [3], in assay [14], in assay [5] and in assay [15] was “inactive” throughout. The Potency entry in assay [7], in assay [16], in assay [17] and in assay [18] was “inactive” each time. The result in assay [13], in assay [2], in assay [8] and in assay [11] was inactive. The max response in assay [9] is -3.16% and 6.7%; in assay [10], -0.525% (inactive) and -18.2% (inactive); in assay [19], -0.954% (inactive) and 9.87% (inactive).
Regarding `CC(C)CON=O`, the Potency in [12] is > 92 µM (inactive). Also, the Potency result in assay [20], in [1], in assay [3], in assay [14], in assay [5] and in [6] was “inactive” each time. In addition, the Potency result in [15] and in assay [7] was “inactive” each time. For the same molecule, the outcome in assay [13], in assay [2], in [4], in assay [8] and in assay [11] was inactive. For the same molecule, the max response was -4.96% in [9], 8.37% (inactive) in [10] and 3.18% (inactive) in [19].
For the molecule `O=C(O)CBr`, in [12], the Potency was > 92 µM (inactive). In addition, the Potency entry in [20], in [1], in assay [14], in assay [5], in assay [6] and in assay [15] was “inactive” in each case. Also, the Potency result in assay [7], in assay [16], in assay [17] and in assay [18] was “inactive” each time. In addition, the result in [13], in assay [2], in assay [4], in assay [8] and in [11] was inactive. The figures for the max response in assay [9], in [10] and in [19] were -7.96%, -0.759% (inactive) and 9.96% (inactive), respectively.
Turning to `Oc1cccc(Cl)c1`, in assay [12], the Potency was > 92 µM (inactive). The Potency entry in assay [20], in assay [1], in [3], in assay [14], in assay [5] and in assay [6] was “inactive” throughout. Further, the Potency result in [15], in [7], in assay [16], in [17] and in assay [18] was “inactive” each time. Besides, the outcome in assay [4], in assay [8] and in assay [11] was inactive. The max response in assay [9] was -0.103%; in assay [10], 4.02% (inactive); in assay [19] it was -6.82% (inactive).
